Sampled rows, rich in hits. Any-hit rate of the full collection: about 3.3%.
sPLA2-III inh – Inhibits HGIII-sPLA2 liposome hydrolysis, primary screen. AID 743126. Q9NZ20. 0.56% of 370,000 active. QFRET BODIPY PC-A2 liposome hydrolysis, fluorescence. inhibition, % at 12.2 µM;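 active = inhibition above mean plus 3 SD of compounds lying within the high and low control bounds, cut at about 19% in these data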;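 also: 0% = median of test compound wells and 100% = no enzyme DMSO wells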
GRIN3A LBD mod – NR3A (human) ligand-binding domain modulation | AID 1259313 | NR3A LBD differential scanning fluorimetry, Tm shift; 0% = protein alone, 100% = glycine-bound protein | Tm shift relative to glycine control, % at 25 µM | 2.5% of 340,000 active;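 active = melting temperature shift of at least 10% of the positive control shift, at one fixed dose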
SUMO HTRF inh – inhibitors of human SUMOylation (UBC9); HTRF SUMOylation assay, SAE1/SAE2 + UBC9, in vitro; 0.36% of 290,000 active; AID 2006; inhibition, % at 35 µM; P63279; in the data active = inhibition above about 50%, passing the limit was not always enough
Target sequence (P63279 whole entry, looked up): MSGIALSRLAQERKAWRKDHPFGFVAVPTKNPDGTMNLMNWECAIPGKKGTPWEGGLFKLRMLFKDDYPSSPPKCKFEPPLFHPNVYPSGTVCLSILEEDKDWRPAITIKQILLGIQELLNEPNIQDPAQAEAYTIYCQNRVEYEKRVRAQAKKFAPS
UBC13 polyUb – blocks human UBC13 polyubiquitin chain formation; TR-FRET; P61088; 0.47% of 330,000 active; AID 485273; inhibition, % at 20 µM; in the data active = inhibition above about 45%, passing the limit was not always enough
Target sequence (P61088 whole entry, looked up): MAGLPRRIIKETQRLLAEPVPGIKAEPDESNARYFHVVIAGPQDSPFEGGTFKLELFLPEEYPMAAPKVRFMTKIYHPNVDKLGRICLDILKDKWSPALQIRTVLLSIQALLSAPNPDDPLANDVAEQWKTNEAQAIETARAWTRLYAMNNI
Casp3 UBC13 ctr – caspase-3 inhibition (UBC13 counter-screen); inhibition, % at 20 µM; 4% of 1,400 active; shares compounds with UBC13 polyUb; AID 488856; Recombinant caspase-3, Caspase-Glo 3/7 luminescence, 60 min;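 active = mean inhibition across replicates above about 26%, limit read from the data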;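 also: plate controls were DMSO with caspase-3 for no effect and DMSO wells lacking enzyme for full effect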
Target sequence (P42574 whole entry, looked up): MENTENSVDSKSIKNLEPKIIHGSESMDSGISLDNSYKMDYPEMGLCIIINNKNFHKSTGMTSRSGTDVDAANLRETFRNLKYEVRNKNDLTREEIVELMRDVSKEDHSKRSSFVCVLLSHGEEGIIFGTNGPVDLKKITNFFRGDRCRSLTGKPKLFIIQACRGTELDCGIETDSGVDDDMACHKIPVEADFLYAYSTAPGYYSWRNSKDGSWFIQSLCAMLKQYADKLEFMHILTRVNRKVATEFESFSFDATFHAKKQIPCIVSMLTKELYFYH
UBC13 conf – confirmation of human UBC13 polyubiquitin inhibitors | shares compounds with UBC13 polyUb | 68% of 1,400 active | inhibition, % at 10 µM | UBC13 polyubiquitination, TR-FRET, biochemical; in the data active = inhibition above about 45%
* = called active by the depositor; ? = inconclusive; · = no result given; ! = not confirmed by another sample.

SMILES | sPLA2-III inh | GRIN3A LBD mod | SUMO HTRF inh | UBC13 polyUb | Casp3 UBC13 ctr | UBC13 conf
CCOC(=O)[C@@]12CCCC=C1N(CCc1ccc(Cl)cc1)C(=O)[C@H]2CC(=O)N1CCSCC1 | 1 | · | · | · | · | ·
COc1ccc(C2c3ccc4ccccc4c3Oc3ncn(CCCN(C)C)c(=N)c32)cc1 (stereo not given) | -13 | -3 | 15 | 61* | -4 | 48*
C#CCOCCOCCOCCNc1nc(N2CCN(C(=O)[C@H](CCCCN)n3cc([C@@H](N)CC(C)C)nn3)CC2)nc(N2CCN(C(=O)[C@H](Cc3cc4ccccc4[nH]3)n3cc([C@@H](N)Cc4ccc(O)cc4)nn3)CC2)n1 | · | 0 | -1 | 103* | 2 | 116*
Oc1csc(Cc2nc(-c3ccc(Br)cc3)cs2)n1 | 9 | 3 | 16 | 0 | · | ·
CCOC(=O)C1=C(c2ccccc2)O/C(=C(\C(=O)OC)C(F)(F)F)S1 | -2 | 1 | -40 | 51* | 1 | 44
N/C(=N\OC(=O)c1ccc(Br)o1)c1cccnc1 | -4 | 0 | 12 | -9 | · | ·
COc1ccc(OC)c(-c2csc(NC(=O)COC(=O)c3ccc(NC(=O)CC#N)cc3)n2)c1 | · | 13* | · | -27 | · | ·
NS(=O)(=O)c1ccc(CCNC(=O)c2cc(-c3ccco3)nc3ccccc23)cc1 | -17 | 1 | · | 51* | 3 | 34
CCC(C)(C)c1ccc(OCCCC[n+]2cccc(C)c2C)c(C(C)(C)CC)c1 | -42 | -14 | 20 | 82* | -3 | 100*
Cc1ccc(OCc2nnc(SCC(=O)Nc3cccc4ccccc34)n2Cc2ccco2)cc1 | -32 | · | · | · | · | ·
COc1ccc(CN(C)C(=O)Cc2ccc(OC)c(S(=O)(=O)N3CCOCC3)c2)cc1OC | 2 | 2 | · | 101* | -3 | 109*
O=C(CSC1=NS(=O)(=O)c2ccccc21)Nc1ccccc1 | -1 | -2 | 23 | 47* | 2 | 18
COc1ccc(-c2c3c(nc4sc(C(=O)Nc5ccccc5)c(N)c24)CCC3)cc1 | 1 | 0 | · | 46* | 2 | 38
CC/C(=C(\c1ccc(O)cc1)c1ccc(OCCN(C)C)cc1)c1ccccc1 | -4 | -1 | -19 | 79* | -5 | 55*
Cc1ccc(-n2c(Cc3cccs3)nnc2SCc2ccc([N+](=O)[O-])cc2)cc1 | 3 | · | · | · | · | ·
C#CCOCCOCCOCCNc1nc(N2CCN(C(=O)CCCCCCCCCCNC(=O)[C@H](CCCCN)n3cc(CCO)nn3)CC2)nc(N2CCN(C(=O)CCCCCCCCCCNC(=O)[C@H](CCCCN)n3cc(CCCC(=O)O)nn3)CC2)n1 | -54 | -1 | · | 117* | 2 | 111*
Cc1ccc(Cn2cc(C(=O)c3ccc(F)cc3)c(=O)c3cc4c(cc32)OCCO4)cc1 | -2 | 1 | 7 | 45* | -1 | ?
CC[C@H](C)[C@@H](NC(=O)O[C@@H]1C(=O)c2cc(OC)ccc2O[C@H]1c1ccc(OC)c(Br)c1)C(=O)OC | · | 5 | -5 | 46* | 2 | ?
CCOc1cc(CNc2ccc(N3CCOCC3)cc2)cc(Br)c1OCC | -5 | -1 | 34 | 6 | · | ·
COC(=O)c1ccc(Cn2c(O)c(N=NC(N)=S)c3ccccc32)o1 | 8 | 3 | 11 | 69* | 2 | 81*
O=C(NN1C(=O)CSC1=S)C(=O)NN1C(=O)CSC1=S | 2 | 0 | 96* | 47* | 8 | 29
COc1cccc(OC)c1NC(=O)c1ccc(-c2cc(Cl)ccc2Cl)o1 | -13 | · | · | · | · | ·
CCC[C@H]1OC(=O)[C@@H]2CCCN2C(=O)[C@H]([C@H](C)Cc2ccccc2)NC(=O)[C@@H]2CCCN2C(=O)[C@@H]2CCCN2C(=O)[C@H](C(C)C)OC(=O)[C@@H]2CCCN2C(=O)[C@H](C(C)C)NC(=O)C1(C)C | -10 | · | · | · | · | ·
CCCCCCCCN1C(=O)[C@@H](CC(=O)N2CCN(C(=O)OCC)CC2)C[C@@]2(C(=O)OC)C1=C[C@H](C(C)C)O[C@@H]2C1CC1 | 0 | · | · | · | · | ·
CC[C@@H](C)[C@@H]1CN([C@@H](C)CN2CCC[C@H]2CN2C(N)=NC[C@H]2CC(C)C)C(=N)N1CCc1ccc(Cl)c(Cl)c1 | 5 | -1 | · | 69* | 0 | 70*
SMILES | sPLA2-III inh | GRIN3A LBD mod | SUMO HTRF inh | UBC13 polyUb | Casp3 UBC13 ctr | UBC13 conf
O=C(NCc1ccccc1)[C@@H]1CCCN1C(=O)[C@H]1CCCN1C(=O)c1ccc(F)cc1 | 17 | · | · | · | · | ·
O=C(CNS(=O)(=O)c1cc2ccccc2s1)N1CCN(c2ccccn2)CC1 | -8 | · | · | · | · | ·
CC(C)N1CCCCC(NC(=O)Cc2ccccc2)C1=O (stereo not given) | 11 | · | · | · | · | ·
CCC[C@@H](CN1CCC[C@H]1CN1C(N)=NC[C@H]1CC(C)C)N1C[C@@H]([C@H](C)CC)N(CCc2ccc(Cl)c(Cl)c2)C1=N | 6 | -2 | · | 82* | -4 | 80*
NC(=O)CCCn1c(C(=O)c2cc(Cl)c(N)c(Cl)c2)c2ccc([N+](=O)[O-])cc2[n+]1[O-] | -11 | -1 | · | 82* | 1 | 78*
Cc1cc(N2CCN(C)CC2)nc2ccc(NC(=S)N3CCN(c4ccc(Cl)cc4)CC3)cc12 | 1 | 0 | 1 | 76* | 5 | 70*
c1ccc(C[C@H]2CN=C(Nc3ccccc3)N2CCCC2CCCCC2)cc1 | 6 | 0 | · | 48* | -1 | 26
O=C(COC(=O)c1c2c(nc3ccccc13)/C(=C\c1cccs1)CCC2)Nc1ccccc1 | -8 | 17* | 4 | -3 | · | ·
CCOC(=O)C1=C(COCCN)NC(C)=C(C(=O)OC)C1c1ccccc1Cl (stereo not given) | 4 | 1 | · | 61*! | 3 | 37
CCOC(=O)N1CCN(C(=O)C[C@@H]2C(=O)N3CCCC4=C3[C@@]2(C(=O)OC)CCCC4)CC1 | 0 | · | · | · | · | ·
COCCCN1C(=O)[C@H](CC(=O)N2CCC(c3ccccc3)CC2)[C@]2(C(=O)OC)CCCCC=C12 | -4 | · | · | · | · | ·
O=C(Nc1ccc(F)cc1)Nc1c(-c2ccc(C(F)(F)F)cc2)nc2ncccn12 | 8 | · | · | · | · | ·
COc1cc(/C=C2\C(=N)N3N=C(C)SC3=NC2=O)cc(OC)c1OCCOc1ccccc1C | -25 | -8 | 6 | -18 | · | ·
O=C(N[C@H]1C[C@@H]2O[C@@H](CO)CC[C@@H]2O[C@@H]1CCc1ccc(-c2cccnc2)cc1)c1cccc(F)c1 | -11 | · | · | · | · | ·
COc1ccc(CNC(=O)CCNS(=O)(=O)c2ccc3[nH]c(=O)oc3c2)cc1 | -1 | · | · | · | · | ·
CC(C)N(C(=O)Cn1cc(S(=O)(=O)CC(=O)NCCc2ccccc2)c2ccccc21)C(C)C | -10 | · | · | · | · | ·
COCCN1C(=O)C(CC(=O)Nc2ccc(C(=O)O)cc2)SC1=Nc1ccccc1 (stereo not given) | 5 | 3 | -5 | 6 | · | ·
CCC[C@@H](CN1CCC[C@H]1CN1C(N)=NC[C@@H]1Cc1ccccc1)N1C[C@@H]([C@H](C)CC)N(CCc2ccc(Cl)c(Cl)c2)C1=N | · | -3 | · | 74* | 0 | 74*
COc1ccccc1C(=O)Nc1ccccn1 | 5 | 1 | -2 | -13 | · | ·
Cc1ccc(Nc2cc(C)nc(NCc3ccccc3)n2)cc1 | -20 | -3 | -31 | 56* | -1 | 83*

High-throughput results: PubChem BioAssay, several laboratories
